Consider 55 compounds from PMC11995724, “Antibiotic target discovery by integrated phenotypic and activity-based profiling of electrophilic fragments” (Cell chemical biology, 2025).

Hit rate of the full screen: of about 3,200 compounds, about 110 (3.4%) showed an effect of 50% or more. This is one part of a sample in which strong results are shown more often than they occur.

This assay relates to T1, V. cholerae SAD30.
T1 construct: SAD30
The arrangement: species or system S. aureus MSSA476 (TSB) or V. cholerae SAD30 (LB); 384-well bacterial growth screen at 25 uM, OD600 relative to DMSO control. The settings on record: relative growth, OD600, LB; 25 µM; inhibitor.
As to `C=CC(=O)N(C)CC(=O)NCc1c(O)nnc(C)c1C` [2-I20, N-({[(3-hydroxy-5,6-dimethylpyridazin-4-yl)methyl]carbamoyl}methyl)-N-methylprop-2-enamide], the “% of control remaining” value is 95.9085%.
As for `C=CC(=O)N1CCC(C(=O)Oc2ccc(NC(C)=O)cc2)CC1` [3-M16, 4-acetamidophenyl 1-(prop-2-enoyl)piperidine-4-carboxylate], the figure is 96.1478%.
The same measure for `Cc1ccc(-n2c(C)cc(C(=O)CCl)c2C)cc1C` [10-B14, 2-chloro-1-[1-(3,4-dimethylphenyl)-2,5-dimethyl-1H-pyrrol-3-yl]ethan-1-one]: 97.5648%.
`COc1ccc2c(c1)OCCN(C(=O)C(C)Cl)C2` (stereo not drawn) [7-E04, 2-chloro-1-(8-methoxy-2,3,4,5-tetrahydro-1,4-benzoxazepin-4-yl)propan-1-one]: the “% of control remaining” value was found to be 86.04%.
The same measure for `O=C1C=CC(=O)N1CCc1ccccc1` [10-E20, 1-(2-phenylethyl)-2,5-dihydro-1H-pyrrole-2,5-dione]: 27.5862%.
As for `Cc1ccc(NC(=O)C2(CNC(=O)C(C)Cl)CCCC2)cc1C` (stereo not shown) [7-J13, 1-[(2-chloropropanamido)methyl]-N-(3,4-dimethylphenyl)cyclopentane-1-carboxamide], the “% of control remaining” value turned out to be 74.8059%.
The same measure for `CC(Cl)C(=O)N1CCN(C(=O)C(F)(F)F)C2(CCCCC2)C1` (stereo not drawn) [7-K06, 2-chloro-1-[1-(2,2,2-trifluoroacetyl)-1,4-diazaspiro[5.5]undecan-4-yl]propan-1-one]: 75.3345%; for `CC1(C)C(=O)Nc2ccc(C(=O)CCl)cc21` [10-N21, 5-(2-chloroacetyl)-3,3-dimethyl-2,3-dihydro-1H-indol-2-one]: 35.0672%; for `Cc1ccc2sc(N(Cc3ccccc3)C(=O)CCl)nc2c1C` [4-K06, N-benzyl-2-chloro-N-(4,5-dimethyl-1,3-benzothiazol-2-yl)acetamide]: 100.927%.
As for `O=C(CCl)N1CC(Cc2ccc(F)cc2F)C1` [5-G20, 2-chloro-1-{3-[(2,4-difluorophenyl)methyl]azetidin-1-yl}ethan-1-one], the “% of control remaining” value is on record as 89.2718%.
The same measure for `Cc1cc(C(=O)CCl)c(C)n1-c1ccccc1` [10-L20, 2-chloro-1-(2,5-dimethyl-1-phenyl-1H-pyrrol-3-yl)ethan-1-one]: 100.682%; for `O=C(CCl)NCCS(=O)(=O)N1CCc2ccccc21` [6-H04, 2-chloro-N-[2-(2,3-dihydro-1H-indole-1-sulfonyl)ethyl]acetamide]: 103.138%.
As for `CCc1ccccc1NC(=O)CN(C)C(=O)CCl` [6-L06, 2-chloro-N-{[(2-ethylphenyl)carbamoyl]methyl}-N-methylacetamide], the figure is 89.1838%; as for `CSc1ccc(C(=O)CCl)cc1` [10-E07, 2-chloro-1-[4-(methylsulfanyl)phenyl]ethan-1-one], 0%.
As for `CC(Cl)C(=O)NC(C)(C)c1ccc(F)cc1F` (stereo not shown) [6-E21, 2-chloro-N-[2-(2,4-difluorophenyl)propan-2-yl]propanamide], the figure is 92.9756%; as for `C=CC(=O)NC(=O)NCc1ccccc1` [1-I04, 1-benzyl-3-(prop-2-enoyl)urea], 96.861%; as for `NC(=O)Nc1ccc(C(=O)CCl)cc1` [10-J07, [4-(2-chloroacetyl)phenyl]urea], 65.4588%.
As for `Cc1cc(C(=O)CCl)c(C)n1-c1ccccn1` [10-C16, 2-chloro-1-[2,5-dimethyl-1-(pyridin-2-yl)-1H-pyrrol-3-yl]ethan-1-one], the “% of control remaining” value was 41.1455%.
As for `O=C(CCl)Cc1ccc(Cl)c(Cl)c1` [10-E15, 1-chloro-3-(3,4-dichlorophenyl)propan-2-one], the figure is 25.5601%.
The same measure for `O=C(CCl)NCCC1=CCCCC1` [4-H05, 2-chloro-N-[2-(cyclohex-1-en-1-yl)ethyl]acetamide]: 111.451%; for `CC(Cl)C(=O)NCCc1cn(C)nn1` (stereo not shown) [7-A14, 2-chloro-N-[2-(1-methyl-1H-1,2,3-triazol-4-yl)ethyl]propanamide]: 82.7358%.
As for `CC(Cl)C(=O)NCCc1ccc(F)cc1` (stereo not drawn) [6-F06, 2-chloro-N-[2-(4-fluorophenyl)ethyl]propanamide], the figure is 86.757%; as for `Cc1c(Cl)cccc1NC(=O)C(C)Cl` (stereo not shown) [6-I10, 2-chloro-N-(3-chloro-2-methylphenyl)propanamide], 83.2686%; as for `NS(=O)(=O)c1cccc(N2C(=O)C=CC2=O)c1` [10-I05, 3-(2,5-dioxo-2,5-dihydro-1H-pyrrol-1-yl)benzene-1-sulfonamide], 102.396%.
With `Cc1cccc(N2C(=O)C=CC2=O)c1C` [10-H05, 1-(2,3-dimethylphenyl)-2,5-dihydro-1H-pyrrole-2,5-dione], the “% of control remaining” value amounted to 27.1186%.
The same measure for `C=CC(=O)N1CCC(NC(C)=O)(c2noc(C)n2)C1` (stereo not shown) [2-G16, N-[3-(5-methyl-1,2,4-oxadiazol-3-yl)-1-(prop-2-enoyl)pyrrolidin-3-yl]acetamide]: 100.077%; for `Cc1ccc(S(=O)(=O)NC2CN(C(=O)CCl)C2)cc1` [5-E07, N-[1-(2-chloroacetyl)azetidin-3-yl]-4-methylbenzene-1-sulfonamide]: 95.6604%.
As for `O=C(CCl)Cc1ccc(F)cc1F` [10-G17, 1-chloro-3-(2,4-difluorophenyl)propan-2-one], the figure is 31.4826%.
As for `N#CC(=Cc1ccc2ccccc2c1)C(=O)NC(N)=O` [9-K10, {2-cyano-2-[(naphthalen-2-yl)methylidene]acetyl}urea], the figure is 87.0836%.
With `N#Cc1ccccc1N1C(=O)C=CC1=O` [10-B13, 2-(2,5-dioxo-2,5-dihydro-1H-pyrrol-1-yl)benzonitrile], the “% of control remaining” value worked out at 22.7547%.
The same measure for `Cc1cc(C(=O)CCl)c(C)n1-c1ccon1` [10-F06, 2-chloro-1-[2,5-dimethyl-1-(1,2-oxazol-3-yl)-1H-pyrrol-3-yl]ethan-1-one]: 37.8726%.
In the case of `CCOc1ccc(-n2c(C)cc(C(=O)CCl)c2C)cc1` [10-K08, 2-chloro-1-[1-(4-ethoxyphenyl)-2,5-dimethyl-1H-pyrrol-3-yl]ethan-1-one], the “% of control remaining” value is 98.9675%.
As for `N#CC(=Cc1ccccc1OC(F)F)C(=O)Nc1ccccc1Cl` [9-M21, N-(2-chlorophenyl)-2-cyano-3-[2-(difluoromethoxy)phenyl]prop-2-enamide], the figure is 89.5309%; as for `CCn1ncc(C(=O)CCl)n1` [10-E13, 2-chloro-1-(2-ethyl-2H-1,2,3-triazol-4-yl)ethan-1-one], 0%.
With `O=C(CCl)Nc1ccccc1F` [4-M16, 2-chloro-N-(2-fluorophenyl)acetamide], the “% of control remaining” value amounted to 98.3394%.
Take `C=CC(=O)N1CCC(C(=O)NC2CCCc3cc(F)ccc32)CC1` (stereo not shown) [2-K18, N-(6-fluoro-1,2,3,4-tetrahydronaphthalen-1-yl)-1-(prop-2-enoyl)piperidine-4-carboxamide]: the “% of control remaining” value is reported as 78.153%.
The same measure for `CCC(NC(=O)CCl)c1ccc(C)cc1` (stereo not shown) [4-K17, 2-chloro-N-[1-(4-methylphenyl)propyl]acetamide]: 97.3043%.
As for `CC(Cl)C(=O)N1CCCC(n2ccc(C(F)(F)F)n2)C1` (stereo not shown) [7-A08, 2-chloro-1-{3-[3-(trifluoromethyl)-1H-pyrazol-1-yl]piperidin-1-yl}propan-1-one], the figure is 84.3218%.
As for `Cc1ccccc1-n1c(C)cc(C(=O)CCl)c1C` [10-H20, 2-chloro-1-[2,5-dimethyl-1-(2-methylphenyl)-1H-pyrrol-3-yl]ethan-1-one], the figure is 100.526%.
For `CN(C)CCN1C(=O)C=CC1=O` [10-G11, 1-[2-(dimethylamino)ethyl]-2,5-dihydro-1H-pyrrole-2,5-dione], the “% of control remaining” value came out at 99.9026%.
With `CC(c1ccccc1F)N1CCCC(NC(=O)CCl)C1=O` (stereo not shown) [5-I10, 2-chloro-N-{1-[1-(2-fluorophenyl)ethyl]-2-oxopiperidin-3-yl}acetamide], the “% of control remaining” value amounted to 94.4836%.
The same measure for `CC(C)NC(=O)C(C#N)=Cc1cccs1` [8-H15, 2-cyano-N-(propan-2-yl)-3-(thiophen-2-yl)prop-2-enamide]: 71.0401%; for `O=C1C=CC(=O)N1c1ccccc1F` [10-D17, 1-(2-fluorophenyl)-2,5-dihydro-1H-pyrrole-2,5-dione]: 26.1835%.
For `Cc1ccc(C=C(C#N)C(=O)Nc2ccccc2C)cc1` [8-G16, 2-cyano-N-(2-methylphenyl)-3-(4-methylphenyl)prop-2-enamide], the “% of control remaining” value came to 72.8076%.
With `Cc1n[nH]c(C)c1C=C(C#N)C(=O)Nc1ccc(SC(F)F)cc1` [8-E08, 2-cyano-N-{4-[(difluoromethyl)sulfanyl]phenyl}-3-(3,5-dimethyl-1H-pyrazol-4-yl)prop-2-enamide], the “% of control remaining” value turned out to be 75.2549%.
Turning to `Cc1cc(C(=O)CCl)c(C)n1-c1ccc(OC(F)(F)F)cc1` [10-G04, 2-chloro-1-{2,5-dimethyl-1-[4-(trifluoromethoxy)phenyl]-1H-pyrrol-3-yl}ethan-1-one], the “% of control remaining” value is listed as 98.344%.
The same measure for `CC(C)c1ccc(CCNC(=O)CCl)cc1` [6-I16, 2-chloro-N-{2-[4-(propan-2-yl)phenyl]ethyl}acetamide]: 91.9139%.
As for `C=CC(=O)Nc1cccc(-c2cn(C)nn2)c1` [1-K14, N-[3-(1-methyl-1H-1,2,3-triazol-4-yl)phenyl]prop-2-enamide], the figure is 83.4081%.
The same measure for `O=C(CCl)c1ccoc1` [10-O09, 2-chloro-1-(furan-3-yl)ethan-1-one]: 123.281%.
For the compound `O=CN1CCc2cc(C(=O)CCl)ccc21` [10-K20, 5-(2-chloroacetyl)-2,3-dihydro-1H-indole-1-carbaldehyde], the “% of control remaining” value was 27.1186%.
As for `C=CC(=O)N1CCCC(c2nn(C)cc2C(N)=O)C1` (stereo not drawn) [1-D07, 1-methyl-3-[1-(prop-2-enoyl)piperidin-3-yl]-1H-pyrazole-4-carboxamide], the figure is 92.9746%.
As for `C=CC(=O)NCC12CC3CC(CC(C3)C1)C2` [1-F17, N-[(adamantan-1-yl)methyl]prop-2-enamide], the figure is 83.4081%.
Turning to `COc1ccc(CCNC(=O)CCl)cc1` [5-H12, 2-chloro-N-[2-(4-methoxyphenyl)ethyl]acetamide], the “% of control remaining” value came to 68.593%.
As for `N#CC(=Cc1cnc(-c2ccccc2)nc1)C(=O)NCc1ccco1` [9-M14, 2-cyano-N-[(furan-2-yl)methyl]-3-(2-phenylpyrimidin-5-yl)prop-2-enamide], the figure is 95.2413%.
`O=C(CCl)NC1CCCc2nc(-c3ccccc3)sc21` (stereo not shown) [7-B04, 2-chloro-N-(2-phenyl-4,5,6,7-tetrahydro-1,3-benzothiazol-7-yl)acetamide]: the “% of control remaining” value turned out to be 86.833%.
